The structures appear in SMILES notation. Active and inactive are the calls of the source. Rule for the calls: active = hit-call score of the fitted dose curve at least 0.9, where 1 is the maximum; inactive = score below 0.9.

Read-out in the assay: Cytochrome P450 (CYP1A1), CYP1A1 (gene 1543)
Put plainly: LTEA_HepaRG_CYP1A1: Life Technologies and Expression Analysis (LTEA) Assay for Cytochrome P450 (CYP1A1) using HepaRG (AID 2283454). As to conditions: mRNA level, 48 h; actives raise or lower the signal. Here is the method:
LTEA_HepaRG is a cell based, multiplexed-readout assay that uses HepaRG, a human liver cell line, with measurements taken at 48 hours after chemical dosing on a 96-well plate.LTEA_HepaRG_CYP1A1 is one of 102 assay component(s) measured in the LTEA HepaRG cell culture assay. It is a marker of NR mediated metabolism.Data from the assay component LTEA_HepaRG_CYP1A1 was analyzed into 1 endpoint. This assay endpoint, LTEA_HepaRG_CYP1A1, was analyzed with bidirectional fitting relative to DMSO as the negative control and baseline of activity. Using a type of inducible reporter, measures of mRNA induction for gain or loss-of-signal activity can be used to understand regulation of transcription factor activity. To generalize the intended target to other relatable targets, this assay endpoint is annotated to the cyp intended target family, where the subfamily is xenobiotic metabolism.
A total of 1060 chemcials from the ToxCast library were tested in eight-point concentration-response experiments. Cell culture and cytotoxicity assays were conducted at Thermo Fisher Scientific's Custom Services facility (Madison, WI). A single lot of human HepaRG cells (Thermo Fisher Scientific, Frederick, MD) was used for the cell culture experiments. 96-well format collagen type I coated plates of human HepaRG cells were prepared using established methods. Briefly, cryopreserved HepaRG cells were thawed, plated at a density of approximately 100,000 cells/well in HepaRG Thaw, Plate, and General Purpose media (HPRG770, Thermo Fisher Scientific), and incubated for 48 hours. 0.5% DMSO was selected as vehicle control to balance the requisite need of DMSO in HepaRG cultures to maintain differentiation (for example, baseline metabolism, proportions of hepatocytes vs. cholangiocytes), while enabling further hepatic receptor pathway activation (for example, PXR and CAR) in response to chemical exposure. 48 hours after plating, the culture medium was replaced with HepaRG Serum-Free Incudtion Media. Cells were exposed to each test chemical in duplicate and maintained in CO2 incubators for another 48 hours. Chemical plates were thawed to room temperature and 200x concentrations of treatment groups were prepared. 8-point conentration-reponse curves were made with the highest exposure at 100 uM, followed by half-log dilutions, all in 0.5% DMSO. Each test plate contained variouse controls, induction positive controls (1mM phenobarbital), cytotoxicity positive controls ([…] aflatoxin B1), vehicle controls (0.5% DMSO), and total lysis controls (0.5% DMSO). Cell morphology images were taken using an Essen IncuCyte FLR automated microscope, with six 96-well plates imaged in about 24 minutes. Images were captured and exported and JPEG files. Spent culture media was transfered to black-well plates for the LDH assay, and remaining media was sorted at -80 C for later use. Cells were treated with RLT buffer and frozen until shipped for gene expression analysis. Total RNA was isolated from the cell suspension in 75 uL of Buffer RLT (Qiagen, Germantown, MD 20874) by Quintiles/Expression Analysis (Durham, NC) using a custom isolation procedure. Total RNA from each plate well was transferred to a preamplification plate. Fluidigm's 96.96 Dynamic ArrayTM (Fluidigm, Amsterdam, the Netherlands) technology was used for gene expression analyses by quantitative reverse transcription polymerase chain reaction (qRT-PCR, performed by Quintiles/Expression Analysis, Durham, NC)89. Standard TaqManTM Assays (Applied Biosystems/ThermoFisher Scientific, Foster City, CA) were used to assess the expression of 93 genes selected based on their selectivity and sensitivity to important hepatic receptors known to be modulated by environmental chemicals; importance in human hepatocyte functionality; and hepatotoxicity. […]
In the case of `CCCCC(CC)COC(=O)c1ccc(C(=O)OCC(CC)CCCC)cc1` (stereo not given), the molecule was classed as inactive.

For the molecule `CCOCCOCCOCCO`, the outcome was inactive.

For `COc1ccc(/C=C/S(=O)(=O)NC(=O)c2ccc(C)cc2Cl)cc1`, the AC50 was 50 µM (active).

As for `CC(=O)OC[C@H]1O[C@@](COC(C)=O)(O[C@H]2O[C@H](COC(C)=O)[C@@H](OC(C)=O)[C@H](OC(C)=O)[C@H]2OC(C)=O)[C@@H](OC(C)=O)[C@@H]1OC(C)=O`, the AC50 was 47.5 µM (active).

For the molecule `O=C1CCC(N2C(=O)c3ccccc3C2=O)C(=O)N1` (stereo not given), the AC50 is 67.7 µM (active).

As for `COc1ccc(-n2nc(C(F)F)cc2-c2ccc(S(C)=O)cc2)cc1` (stereo not given), the AC50 is 60.3 µM (active).

Consider `CCN(C(=O)c1cc(C)cc(OC[C@H](C)Nc2ccncc2)c1)C(C)C`, for which the AC50 is 19.5 µM (active).

In the case of `Clc1nc(Cl)c(Cl)c(Cl)c1Cl`, the AC50 is 74.4 µM (active).

As to `CN(C)c1ccc(N=NS(=O)(=O)O)cc1`, the AC50 is 17.9 µM (active).

`CC(=O)OCCC(C)C`: the AC50 was 73.2 µM (active).

Take `CCNc1ccccc1`: the AC50 is 9.94 µM (active).

`C[C@](N)(Cc1ccc(O)c(O)c1)C(=O)O`: the AC50 is 71.6 µM (active).

As to `CCCN(C1CCN(C(=O)C2CCNCC2)CC1)[C@@H]1CCc2ccc(OC)cc2C1`, the result was inactive.

With `O=C(O)CC(O)C(=O)O` (stereo not given), the AC50 was 77.9 µM (active).

Take `CN(C)c1ccc(Cc2ccc(N(C)C)cc2)cc1`: the AC50 is 13.2 µM (active).

Turning to `Nc1nc2ncc(CNc3ccc(C(=O)N[C@@H](CCC(=O)O)C(=O)O)cc3)nc2c(=O)[nH]1`, the AC50 was 78.5 µM (active).

For the molecule `O=C(O)c1cc(N=Nc2ccc(S(=O)(=O)Nc3ccccn3)cc2)ccc1O`, the AC50 is 35.8 µM (active).

With `CC(C)c1cccc(C(C)C)c1N1C(=O)c2ccc(O)cc2C1=O`, the AC50 was 63.1 µM (active).

In the case of `CCCCCCCCO`, the call was inactive.

For the molecule `CCCCCCc1ccc(O)cc1O`, the AC50 was 77.7 µM (active).

As for `CCCCCCCCCCCCCCCO`, the AC50 was 30.8 µM (active).

Consider `O=C(CCCCCCCCc1cccnc1)N1CCC(C=C(c2ccccc2)c2ccccc2)CC1`, for which the AC50 was 32.6 µM (active).

Turning to `COc1ccc2sc(C(=O)Nc3nnn[nH]3)c(OC(C)C)c2c1`, the AC50 was 35.3 µM (active).

Take `Fc1ccccc1[C@@H](F)COC1CCC(Nc2ncnc3[nH]ncc23)CC1` (stereo not given in full): the AC50 was 94.7 µM (active).

With `CC1=CC(=O)CC(C)(C)C1`, the molecule was called inactive.

As to `O=C(O)c1cccc(Oc2ccccc2)c1`, the AC50 was 37.9 µM (active).

On to `CCCC(=O)OCC`, for which the AC50 was 50 µM (active).

As for `COC(=O)CC(=O)OC`, the AC50 was 50 µM (active).

On to `O=c1n(CC2CO2)c(=O)n(CC2CO2)c(=O)n1CC1CO1` (stereo not given), for which the outcome was inactive.

On to `C1N2CN3CN1CN(C2)C3`, for which the AC50 is 51 µM (active).

As to `CCOCCO`, the call was inactive.

Turning to `CCCCC(CC)COC(=O)CCCCCCCCC(=O)OCC(CC)CCCC` (stereo not given), the molecule was classed as inactive.

Regarding `CC[C@H](C)C(=O)O[C@H]1C[C@@H](C)C=C2C=C[C@H](C)[C@H](CC[C@@H]3C[C@@H](O)CC(=O)O3)[C@H]21`, the AC50 was 24.4 µM (active).

With `C=CCCCCCCCCC(=O)O`, the half-maximal activity concentration (AC50) is 50 µM (active).

Take `Cc1c(-c2cccnc2)c2ccccc2n1CCCCC(=O)O`: the AC50 was 37.2 µM (active).

Regarding `CC[C@H]1OC(=O)[C@H](C)[C@@H](O[C@H]2C[C@@](C)(OC)[C@@H](O)[C@H](C)O2)[C@H](C)[C@@H](O[C@@H]2O[C@H](C)C[C@H](N(C)C)[C@H]2O)[C@](C)(O)C[C@@H](C)C(=O)[C@H](C)[C@@H](O)[C@]1(C)O`, the AC50 was 53.9 µM (active).

In the case of `CC(C)CC(C)(O)C#CC(C)(O)CC(C)C` (stereo not given), the AC50 was 50 µM (active).

Regarding `Cc1ccc(N)cc1O`, the AC50 is 26.4 µM (active).

For the molecule `COCCOc1cc2cc(C(=O)NC3CCN(C(C)C)CC3)n(CC(=O)Nc3ccc(Cl)cn3)c2cn1`, the AC50 is 2.09 µM (active).

As to `Cc1ccc(S(=O)(=O)O)cc1C`, the AC50 was 74.3 µM (active).

What is called AC50 is the concentration at which the activity in the assay is half-maximal.

For the origin of these results see PubChem BioAssay (EPA / NIEHS).
